# This is part of a sample that, as a whole, favours compounds with a hit. Of some 83,000 tested, about 20% had one in any assay.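 Cells were grown in 96-well plates and exposed to the test compound at a single concentration for 48 hours; results are reported as percent growth, with values below 10 considered active.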 A number with no mark means an inactive call. Active and inactive are the calls of the source.
# What was measured:
# Test in all cases: NCI-60 one-dose screen, 48 h (100 = growth as untreated, 0 = no growth, -100 = all killed)
# Conditions in all cases: 10 µM unless noted
# RPMI-8226 leukemia = test system: RPMI-8226 leukemia
# OVCAR-8 ovarian = test system: OVCAR-8 ovarian
# OVCAR-5 ovarian = test system: OVCAR-5 ovarian
# OVCAR-4 ovarian = test system: OVCAR-4 ovarian
# SK-OV-3 ovarian = test system: SK-OV-3 ovarian
# IGROV1 ovarian = test system: IGROV1 ovarian
# OVCAR-3 ovarian = test system: OVCAR-3 ovarian
# HS 578T breast = test system: HS 578T breast
# NCI/ADR-RES ovarian = test system: NCI/ADR-RES ovarian
SMILES,growth (RPMI-8226 leukemia),growth (OVCAR-8 ovarian),growth (OVCAR-5 ovarian),growth (OVCAR-4 ovarian),growth (SK-OV-3 ovarian),growth (IGROV1 ovarian),growth (OVCAR-3 ovarian),growth (HS 578T breast),growth (NCI/ADR-RES ovarian)
CC1(C)CC(C(=O)OCCCCCCCCCCC[P+](c2ccccc2)(c2ccccc2)c2ccccc2)C(C)(C)N1O (configuration not stated),-43.8% (active),-39% (active),-62.9% (active),-31.5% (active),-19.5% (active),-58.7% (active),-95.9% (active),-44% (active),14.6%
Nc1ccc(Nc2nccc(-c3ccc4ccccc4c3)n2)cc1,29.7%,48.2%,69.1%,56.4%,60.7%,38.2%,46.9%,43.1%,18.4%
COc1ccc(-c2cc(-c3ccc(N(C)C)cc3)nc(NC(=O)c3ccncc3)n2)cc1,93%,97.7%,109%,122%,117%,95.2%,98.8%,97.2%,96.6%
COc1ccc(/C=C2\N=C3Sc4cc(Cl)ccc4C(=O)N3C2=O)cc1,101%,94.6%,98.1%,103%,98.1%,107%,104%,102%,106%
COc1ccc(-n2c(C)nc3c(c(C)nn3-c3ccccc3)c2=O)cc1,5.55% (active),6.61% (active),30.6%,36.8%,45.1%,20.3%,-32.6% (active),21.6%,-12.9% (active)
O=C(CO[N+](=O)[O-])Nc1ccc(C(=O)/C=C/c2ccc(Cl)cc2)cc1,-14.2% (active),27.2%,66.9%,76.1%,89.3%,-26% (active),0.332% (active),89.7%,29.9%
CC(=O)C1=C(O)C=C2Oc3c(C(=O)/C=C/c4ccccc4)c(O)c(C)c(O)c3[C@]2(C)C1=O,34.9%,14%,78.7%,55.4%,40.9%,37.1%,27.5%,50%,16.9%
O=C1C(=O)N(CCCCn2cc(CO)nn2)c2ccccc21,99.3%,102%,98.6%,99.2%,100%,106%,115%,98.8%,100%
CC1=N/C(=C\c2cccc(Br)c2)C(=O)O1,108%,105%,106%,110%,102%,106%,103%,107%,107%
O=C1C=CC(=O)c2c1nc1n2CCCC1,116%,92%,112%,101%,92.5%,103%,21%,73.1%,89.6%
COc1cc(-c2nc3ccccc3s2)ccc1NC(=O)COc1ccc(Cl)cc1,63.5%,-3.09% (active),61.8%,6.47% (active),87.1%,24.6%,42.4%,44.7%,33.2%
CCCCCCCCCCCCCCCCCCSC1=CC(=O)C(OC)=C(OC)C1=O,40.8%,86.2%,94.3%,109%,95.7%,106%,98.2%,90.9%,91.7%
CCN(CC)CCCCNc1ccc(NCCCCN(CC)CC)c2c1C(=O)c1ccccc1C2=O,47.8%,72.9%,114%,84.1%,122%,71.8%,91.5%,101%,83.4%
CC[C@H](Nc1nc(N)nc(C)c1C#N)c1nc2cccc(NCc3ccc(C(=O)NO)cc3)c2c(=O)n1-c1ccccc1,4.78% (active),-25.7% (active),16.8%,15.5%,-12% (active),-50.5% (active),0.5% (active),-8.46% (active),74.7%
CN[C@@]12CC3(C=CC(=O)C=C3)O[C@]1(Cc1ccc(OC)cc1)N(C)C(=O)N2,17.2%,6.34% (active),33.1%,60.9%,108%,55.3%,17.3%,106%,61.7%
COc1ccc(/C=C2\N=C3SC=C(N)N3C2=O)cc1,-28.8% (active),35.7%,59.9%,21.5%,45.6%,9.81% (active),24.2%,50.4%,42.3%
C[C@@H]1CC[C@@H]2[C@@H]1[C@H](OC(=O)/C=C/c1ccccc1)[C@]1(c3ccccc3)C[C@@H](OC(=O)CO)[C@@]2(C)O1,97.7%,54.3%,99.8%,103%,96.1%,93.6%,103%,-20% (active),62.1%
COc1ccc(C(=O)/C=C/c2cc3ccccc3[nH]c2=O)cc1,15.3%,20.4%,52.2%,58.6%,53%,50.5%,-19% (active),53.6%,-5.27% (active)
CC(=O)Oc1ccc(Nc2c3ccccc3nc3ccccc23)cc1,-16.2% (active),-58.9% (active),18%,13.8%,3.92% (active),-11.8% (active),9.24% (active),25.1%,23.8%
NCCN1CCN(c2nccc(-c3ccc4ccccc4c3)n2)CC1,5.16% (active),71.3%,73.8%,78.7%,88.6%,51.2%,73.8%,63.9%,69.4%
COc1ccc(C(=O)COc2ccc(/C=C3\Oc4ccc(Cl)cc4C3=O)cc2)cc1,181%,76.6%,103%,86.3%,,32.9%,113%,91.8%,88.6%
COc1cc2cc(COc3nccc(-c4ccc(Cl)cc4)n3)c(=O)[nH]c2cc1OC,-28.4% (active),81.3%,96.7%,82.5%,,79.6%,90.4%,67.3%,84.2%
Cc1[nH]n(-c2ccccc2)c2nc3nncc3c(-c3ccc(Cl)cc3)c12,80.6%,89.8%,99.1%,107%,105%,124%,121%,,93.6%
CN1C2CCC1/C(=C\c1ccc(Cl)cc1)C1=C2[C@@H](c2ccc(Cl)cc2)C(C#N)=C(N)O1 (some centres not stated),62.6%,93.3%,84.5%,75.6%,94.8%,79.1%,92.5%,95.1%,95.8%
COc1ccc(-c2cc(-c3cccnc3)nc3sc4c(=O)n(-c5ccc(C)cc5)nnc4c23)cc1OC,99.7%,105%,90%,109%,95%,99.6%,107%,,102%
Cc1ccc(-c2nc(/C=N/Nc3cc(C)nc4ccc(Cl)cc34)c(C)o2)cc1,-48.6% (active),-88.6% (active),-65.4% (active),,96.3%,-69.7% (active),-80.8% (active),-42.8% (active),-37.7% (active)
COc1ccc(-c2cn3c(-c4ccc(OC)cc4)cnc3c(Oc3ccc4c(C)cc(=O)oc4c3)n2)cc1,63.7%,26.3%,88%,-18.6% (active),90.6%,70.6%,46.6%,,29.9%

# Reference: PubChem BioAssay (NCI)
